Measurements published in PubChem BioAssay (EPA / NIEHS).
Records with an inconclusive call do not appear. Calls of active or inactive are those of the source. Rule for the calls, unless noted: active = hit-call score of the fitted dose curve at least 0.9, where 1 is the maximum; inactive = score below 0.9.

Assays:
[1] = CCTE_Shafer_MEA_dev_firing_rate_mean: CCTE's Neural Network Formation Assay for Mean Firing Rate, Shafer Lab (AID 2284031)
Outline: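 Extracellular spike frequency, AUC over DIV 5–12 recordings, in rat cortical neuron MEA cultures dosed from plating; loss direction vs DMSO.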

[2] = CCTE_Shafer_MEA_dev_per_burst_spike_percent: CCTE's Neural Network Formation Assay for Percent of Spikes in a Burst, Shafer Lab (AID 2284032);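 for AC50: fitted as a decrease in burst spike percentage below DMSO baseline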
Outline: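 Value is trapezoidal AUC over recordings on days 5, 7, 9 and 12 of the well-mean fraction of spikes falling in single-electrode bursts; rat cortical cultures exposed continuously from plating, treatment renewed DIV 5 and 9, fitted downward against DMSO.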

[3] = CCTE_Shafer_MEA_dev_active_electrodes_number: CCTE's Neural Network Formation Assay for Number of Active Electrodes, Shafer Lab (AID 2284040; active = hit-call score of the fitted dose curve at least 0.9, where 1 is the maximum;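 for AC50: potency for loss of active electrodes versus DMSO so lower counts are hits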)
Outline: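 Developing rat cortical networks on MEAs, exposed DIV 0–12. Value is the AUC of active-electrode counts (≥5 spikes/min) from days 5, 7, 9, 12, relative to DMSO.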

[4] = CCTE_Shafer_MEA_dev_burst_rate: CCTE's Neural Network Formation Assay for Burst Rate, Shafer Lab (AID 2284042)
Outline: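 Primary rat cortical neurons on PEI-coated 48-well MEA plates (laminin added with cells at plating) (16 electrodes/well), exposed from plating to day 12, dosing renewed at DIV 5 and 9. Burst rate averaged over active electrodes, recorded DIV 5, 7, 9, 12, summarized as AUC; loss versus DMSO.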

[5] = CCTE_Shafer_MEA_dev_bursting_electrodes_number: CCTE's Neural Network Formation Assay for Number of Bursting Electrodes, Shafer Lab (AID 2284043; active = hit-call score of the fitted dose curve at least 0.9, where 1 is the maximum;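 for AC50: potency is for loss of bursting electrodes relative to DMSO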)
Outline: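 Counted: electrodes with burst rate ≥1 per 2 min in each well. Cells: primary rat cortex, 1.5 x 10^5/well, on 16-electrode MEA wells. Exposure: DIV 0–12, compound renewed DIV 5 and 9. Recording days 5, 7, 9, 12; AUC vs DMSO baseline.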

[6] = CCTE_Shafer_MEA_dev_per_burst_interspike_interval: CCTE's Neural Network Formation Assay for Burst Interspike Interval, Shafer Lab (AID 2284044)
Outline: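 Developmental network-formation MEA in primary rat cortical cultures with exposure spanning days 0–12. Within-burst ISI is averaged per well and integrated across recording days by area under the curve, with DMSO as negative control baseline.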

[7] = CCTE_Shafer_MEA_dev_burst_duration_mean: CCTE's Neural Network Formation Assay for Mean Burst Duration, Shafer Lab (AID 2284045)
Outline: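 Network-formation assay in primary rat cortical neurons; treatment spans twelve days of development. Mean burst duration per well is integrated by trapezoidal AUC and fitted in the loss-of-signal direction against DMSO baseline.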

[8] = CCTE_Shafer_MEA_dev_interburst_interval_mean: CCTE's Neural Network Formation Assay for Mean Interburst Interval, Shafer Lab (AID 2284046);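 note: well-mean interburst interval of bursting electrodes as AUC over four recording days; curve fitted for decrease in interburst interval relative to DMSO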
Outline: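 Recordings on days 5, 7, 9 and 12 give well-mean interburst interval across actively bursting electrodes, summarized as area under the curve. Cultures: rat cortical neurons, continuous exposure from day 0, compound renewed at feeds; decrease analyzed versus DMSO.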

[9] = CCTE_Shafer_MEA_dev_inter_network_spike_interval_mean: CCTE's Neural Network Formation Assay for Mean Inter-network Spike Interval, Shafer Lab (AID 2284047)
Outline: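 Primary rat cortical neurons on 16-electrode MEA wells, exposed from plating day 0 through DIV 12, compound renewed at DIV 5 and 9 media changes. Mean interval between network-spike peaks recorded DIV 5, 7, 9, 12; collapsed as trapezoidal AUC, fitted downward versus DMSO.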

[10] = CCTE_Shafer_MEA_dev_network_spike_number: CCTE's Neural Network Formation Assay for Number of Network Spikes, Shafer Lab (AID 2284048);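 note: synchronized bursts across electrodes counted on days 5 7 9 12 and integrated as AUC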
Outline: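 Extracellular recordings from 16-electrode wells track network formation in rat cortical cultures under continuous treatment from plating. The endpoint is network spike number, expressed as AUC across DIV 5–12 relative to DMSO vehicle.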

[11] = CCTE_Shafer_MEA_dev_network_spike_peak: CCTE's Neural Network Formation Assay for Mean Number of Electrodes in Network Spike, Shafer Lab (AID 2284049);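 for AC50: fitted for loss of signal meaning fewer electrodes in network spikes than DMSO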
Outline: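 Continuous 12-day exposure of rat cortical cultures, starting at plating, on MEA plates. Endpoint: electrodes participating in network-spike peaks, AUC across DIV 5–12, DMSO as negative control.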

[12] = CCTE_Shafer_MEA_dev_spike_duration_mean: CCTE's Neural Network Formation Assay for Mean Spike Duration, Shafer Lab (AID 2284051);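 note: mean network spike duration pooled as area under curve over DIV 5 to 12 recordings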;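 for AC50: potency for a decrease in mean network spike duration versus DMSO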
Outline: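 Primary rat cortical neurons on 16-electrode MEA wells (PEI-coated, laminin in plating drop), exposed from plating through DIV 12 with compound renewed at DIV 5 and 9. Mean network-spike duration recorded DIV 5, 7, 9, 12; trapezoidal AUC across days, DMSO baseline.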

[13] = CCTE_Shafer_MEA_dev_network_spike_duration_std: CCTE's Neural Network Formation Assay for Standard Deviation of Network Spike Duration, Shafer Lab (AID 2284052);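 note: area under curve of spike duration SD across recording days 5 to 12; hits are decreases in network spike duration SD versus DMSO vehicle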
Outline: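 Primary rat cortical neurons on PEI-coated 16-electrode MEA wells, exposed from plating day 0 through day 12 with compound renewed at DIV 5 and 9. Network spike duration SD recorded on days 5, 7, 9, 12, collapsed as trapezoidal AUC; loss-of-signal fit versus DMSO.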

[14] = CCTE_Shafer_MEA_dev_per_network_spike_spike_number_mean: CCTE's Neural Network Formation Assay for Mean Number of Spikes in a Network Spike, Shafer Lab (AID 2284053)
Outline: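 Primary rat cortical neurons on 48-well, 16-electrode MEA plates were exposed from plating to DIV 12, with dosing renewed on DIV 5 and 9. Spikes per network spike (0.05 s peak window) were recorded on DIV 5, 7, 9 and 12 and collapsed as trapezoidal AUC versus DMSO.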

[15] = CCTE_Shafer_MEA_dev_per_network_spike_spike_percent: CCTE's Neural Network Formation Assay for Percent of Spikes in a Network Spike, Shafer Lab (AID 2284054)
Outline: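 Developing networks of rat cortical neurons are dosed at day 0 and recorded extracellularly four times up to day 12. The endpoint is the area under the curve of percent spikes in network spikes, fitted in the negative direction relative to DMSO.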

[16] = UKN5_HCS_SBAD2_cell_viability: Viability Assessment in the University of Konstanz (UKN) Leist Lab Neurite Outgrowth Assay in human iPSC-derived immature Dorsal Root Ganglia Neurons (UKN5) (AID 2284056)
Outline: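 iPSC-derived immature peripheral neurons (SBAD2) seeded on Matrigel with CHIR99021, SU5402 and DAPT, dosed 1 h later for 24 h. Viability from Hoechst H-33342 and calcein-AM live staining, high-content imaging; bidirectional fit versus DMSO.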

[17] = CCTE_Shafer_MEA_dev_LDH: CCTE's Lactate Dehydrogenase Assay for Cytotoxicity in the Neural Network Formation Assay, Shafer Lab (AID 2284068; active = hit-call score of the fitted dose curve at least 0.9, where 1 is the maximum;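 note: exposure for twelve days from plating with re-dosing on DIV 5 and 9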)
Outline: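 Primary rat cortical neurons were plated on PEI/laminin MEA plates and exposed from day 0 for twelve days, with compound renewed at DIV 5 and 9. Cytotoxicity was determined by spectrophotometric LDH assay relative to DMSO.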

[18] = UKN5_HCS_SBAD2_neurite_outgrowth: University of Konstanz (UKN) Leist Lab Neurite Outgrowth Assay in human iPSC-derived immature Dorsal Root Ganglia Neurons (UKN5) (AID 2284070); conditions: actives raise or lower the signal
Outline: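 Neurite outgrowth is quantified as calcein-AM-labelled neurite area in human iPSC-derived peripheral neurons treated for 24 h, starting 1 h after plating in medium with CHIR99021 (1.5 uM), SU5402 (5 uM) and DAPT (5 uM).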

[19] = CCTE_Shafer_MEA_dev_correlation_coefficient_mean: CCTE's Neural Network Formation Assay for Mean Correlation Coefficient, Shafer Lab (AID 2284093);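 for AC50: well mean pairwise spike train correlation integrated as AUC over recording days 5 to 12; potency fitted for loss of correlation relative to DMSO vehicle wells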
Outline: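 Spontaneous activity recorded on days 5, 7, 9 and 12 post-plating; pairwise spike correlations are averaged across active electrodes and collapsed to an area-under-curve. Rat cortical cultures are dosed from plating through 12 days, with compound renewed at media changes.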

[20] = UKN2_HCS_IMR90_neural_migration: University of Konstanz (UKN) Leist Lab Neural Crest Cell Migration Assay in human induced IMR90 Pluripotent Stem Cells (UKN2) (AID 2284204); conditions: actives raise or lower the signal
Outline: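 Using a 96-well stopper format with PLO/laminin/fibronectin coating, neural crest cells from iPSC migrate in cytokine-supplemented N2-S medium; after 24 h, chemicals are applied for a further 24 h, then cells are imaged after dye staining.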

[21] = UKN4_HCS_LUHMES_neurite_outgrowth: University of Konstanz (UKN) Leist Lab Neurite Outgrowth Assay in human LUHMES cells (UKN4) (AID 2284206); conditions: actives raise or lower the signal
Outline: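 Neurite area in dopaminergic-model LUHMES neurons is measured by high-content imaging of calcein-AM after 24 h treatment starting shortly after day-2 replating; Hoechst staining tracks viability.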

[22] = UKN4_HCS_LUHMES_cell_viability: Viability Assessment in the University of Konstanz (UKN) Leist Lab Neurite Outgrowth Assay in human LUHMES cells (UKN4) (AID 2284232)
Outline: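 Measured in replated, 2-day-differentiated LUHMES cells treated 24 h; stained 30 min with H-33342 and calcein-AM before high-content imaging.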

[23] = UKN2_HCS_IMR90_cell_viability: Viability Assessment in the University of Konstanz (UKN) Leist Lab Neural Crest Cell Migration Assay in human induced IMR90 Pluripotent Stem Cells (UKN2) (AID 2284233);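 note: viability of neural crest cells differentiated from IMR90 iPSC measured by calcein-AM fluorescence imaging; cells exposed to compound for 24 h after a 24 h migration phase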
Outline: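 cMINC format, iPSC-derived neural crest (IMR90); 24 h migration (EGF/FGF, N2-S), then 24 h toxicant. Calcein-AM/H-33342 stain 30 min; fluorescence intensity by HCS; DMSO-normalised, bidirectional fitting.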

IYD (gene 389434) = test: CCTE_GLTED_hIYD: CCTE's human Iodotyrosine Deiodinase (xIYD) Inhibition Assay, Great Lakes Toxicology and Ecology Division (GLTED) Lab (AID 2284317; active = hit-call score of the fitted dose curve at least 0.9, where 1 is the maximum;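 note: cell-free human IYD enzyme made in baculovirus insect cells; iodide freed from monoiodotyrosine measured by cerium arsenite color change at 420 nm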)
Outline: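 Iodide liberated from monoiodotyrosine by baculovirus-expressed human IYD over 3 h was determined colorimetrically (Sandell-Kolthoff, 420 nm) after Dowex separation; inhibition is loss of signal versus DMSO.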

[24] = CCTE_Mundy_HCI_Cortical_Synap_Neur_Matur_NeuriteSpotCountPerNeuriteLength: CCTE's Synaptogenesis and Neurite Maturation Assay in rat cortical cells for Neurite Spot Count per Neurite Length, Mundy Lab (AID 2284210)
Outline: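 Neurite-associated synapse density (synaptophysin puncta per unit neurite length) is measured by fluorescence high-content imaging in rat cortical cultures treated from DIV 7 and fixed at DIV 12, with DMSO as negative control.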

[25] = CCTE_Mundy_HCI_Cortical_Synap_Neur_Matur_BPCount: CCTE's Synaptogenesis and Neurite Maturation Assay in rat cortical cells for Branch Point Count, Mundy Lab (AID 2284211)
Outline: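 In this multiplexed morphology assay, cortical cells from rat receive chemicals at DIV 7 and are fixed at DIV 12, then immunostained and imaged; branch points are counted, with DMSO as baseline.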

[26] = CCTE_Mundy_HCI_Cortical_Synap_Neur_Matur_NeuriteLength: CCTE's Synaptogenesis and Neurite Maturation Assay in rat cortical cells for Neurite Length, Mundy Lab (AID 2284214)
Outline: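 DMSO-normalised neurite length, from high-content imaging of anti-MAP2-stained rat cortical cells fixed at DIV 12. Glia were suppressed with AraC (DIV 5) before chemical exposure from DIV 7.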

[27] = CCTE_Mundy_HCI_Cortical_Synap_Neur_Matur_NeuriteSpotCountPerNeuron: CCTE's Synaptogenesis and Neurite Maturation Assay in rat cortical cells for Neurite Spot Count per Neuron Count, Mundy Lab (AID 2284215)
Outline: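 Synapse density is scored as synaptophysin spots along neurites per neuron in fixed rat cortical neurons, measured at DIV 12 after chemical dosing at DIV 7. DMSO is the negative control and activity baseline.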

[28] = CCTE_Mundy_HCI_Cortical_Synap_Neur_Matur_SynapseCount: CCTE's Synaptogenesis and Neurite Maturation Assay in rat cortical cells for Synapse Count, Mundy Lab (AID 2284218)
Outline: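 Endpoint: synapses/neuron by HCI (synaptophysin puncta on MAP2-labelled neurites, Hoechst nuclei). Rat primary cortical cells, AraC DIV 5, dosed DIV 7, fixed DIV 12; DMSO negative control.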

[29] = CCTE_Mundy_HCI_Cortical_Synap_Neur_Matur_NeuriteCount: CCTE's Synaptogenesis and Neurite Maturation Assay in rat cortical cells for Neurite Count, Mundy Lab (AID 2284222)
Outline: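 Rat primary cortical cells; AraC added at DIV 5, chemicals dosed with media change at DIV 7 through DIV 12. MAP2/synaptophysin/Hoechst immunostaining, high-content imaging of neurite number; fitted relative to DMSO.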

[30] = CCTE_Mundy_HCI_Cortical_Synap_Neur_Matur_CellBodySpotCount: CCTE's Synaptogenesis and Neurite Maturation Assay in rat cortical cells for Cell Body Spot Count, Mundy Lab (AID 2284223)
Outline: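 Synapse number at neuronal cell bodies was quantified as synaptophysin puncta per neuron in rat cortical cultures exposed from DIV 7 to DIV 12. Values were normalised to DMSO.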

[31] = CCTE_Mundy_HCI_Cortical_Synap_Neur_Matur_NeuronCount: CCTE's Synaptogenesis and Neurite Maturation Assay in rat cortical cells for Neuron Count, Mundy Lab (AID 2284242; active = hit-call score of the fitted dose curve at least 0.9, where 1 is the maximum;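 note: hits reduce neuron count versus DMSO baseline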)
Outline: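 Measured at DIV 12: fluorescently labelled neurons (Hoechst nuclei, MAP2) in rat primary cortical cultures, counted by high-content imaging. AraC suppressed glia from DIV 5; DMSO served as negative control.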

Measured: AC50

Brc1cc(Br)c(Oc2cc(Br)c(Br)cc2Br)cc1Br
active: [17] 7.47 µM
not listed: IYD (gene 389434) | [24] | [25] | [26] | [27] | [28] | [29] | [30] | [31]
inactive: all other assays above

N[C@@H](Cc1ccc(O)c([N+](=O)[O-])c1)C(=O)O
active: IYD (gene 389434) 25.3 nM

[O]=[V]([OH])([OH])[OH]
active: [2] 15 µM | [3] 15 µM | [5] 9.39 µM | [11] 10.7 µM | [12] 15 µM | [14] 13.9 µM | [15] 15 µM | [17] 24.3 µM | [19] 13.6 µM | [24] 40.2 µM | [25] 12.2 µM | [26] 27 µM | [27] 11.6 µM | [28] 15.4 µM | [29] 78.5 µM | [30] 44.3 µM | [31] 19.6 µM
inactive: [1] | [4] | [6] | [7] | [8] | [9] | [10] | [13]
